This is one part of a sample in which hits are shown more often than they occur.
NOMO-1 viab – STK33 inhibitor candidate reducing NOMO-1 cell viability. 37,000 tested, 7.5% active. inhibition, % (no concentration beside the values). AID 2330. NOMO-1 AML viability, CellTiter-Glo luminescence, 72 h; in the data active = inhibition above about 80%
ROS inducer – raises reactive oxygen species in U2OS cancer cells | U2OS ROS induction, H2DCF-DA fluorescence | AID 624156 | ROS induction (% of piperlongumine), % at 10 µM | 46,000 tested, 2% active; in the data active = ROS induction above about 79%, passing the limit was not always enough;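 also: 0% = DMSO vehicle median and 100% = reference compound median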
* = called active by the depositor.

Results for CC1(CO)CC(O)CC2(C)C3=C(CCC12)C(=O)OC3 (stereo not drawn) ?
NOMO-1 viab: -3; ROS inducer: -10

How did COc1ccc(S(=O)(=O)Nc2ccc3c(c2)C(=O)N([C@@H](C)CO)C[C@@H](C)[C@@H](CN(C)Cc2ccc(C(=O)Nc4ccccc4N)cc2)O3)cc1 do in these assays?
NOMO-1 viab: 110*; ROS inducer: 20

Results for CC(C)NC(=O)N(C)C[C@@H]1Oc2c(NC(=O)CCCCCC(=O)Nc3ccccc3N)cccc2C(=O)N([C@H](C)CO)C[C@H]1C ?
NOMO-1 viab: 7; ROS inducer: 54

Results for S=C(CC(=S)N1CCOCC1)N1CCOCC1 ?
NOMO-1 viab: 86*; ROS inducer: 11

How did COCCOC(=O)N1C(=O)[C@@]2(c3cc(C#CCCO)ccc31)[C@H](C(N)=O)[C@H]1C(=O)O[C@H](c3ccccc3)[C@H](c3ccccc3)N1[C@@H]2c1ccccc1OCCO do in these assays?
ROS inducer: 16

What do the screens show for `C[C@@H]1CN([C@H](C)CO)C(=O)c2cccc(NC(=O)c3ccc(-c4nccs4)cc3)c2O[C@@H]1CN(C)Cc1ccccc1`?
NOMO-1 viab: 28; ROS inducer: 4

How did COc1ccccc1OCCCSc1nc(-c2ccccc2)cc(=O)[nH]1 do in these assays?
NOMO-1 viab: 8; ROS inducer: 126*

What do the screens show for `CCC(CO)NS(=O)(=O)c1ccc(OC)c(-c2nnc3c4ccccc4c(C)nn23)c1` (stereo not drawn)?
NOMO-1 viab: -8

What do the screens show for `C[C@@H]1CN([C@@H](C)CO)C(=O)c2cccc(NC(=O)c3ccc(-c4nccs4)cc3)c2O[C@H]1CN(C)Cc1ccc(C(F)(F)F)cc1`?
NOMO-1 viab: 99*; ROS inducer: 71

What do the screens show for `O=C1N(CCS(=O)(=O)c2ccccc2)Cc2ccccc2C[C@@]12N=C(c1ccc(OCCCO)cc1)O[C@H]2c1ccccc1`?
ROS inducer: 32

Results for Cc1ccc(S(=O)(=O)Nc2ccc3c(c2)CC(=O)N([C@H](C)CO)C[C@@H](C)[C@H](CN(C)Cc2ccccc2)O3)cc1 ?
NOMO-1 viab: 5; ROS inducer: 4

What do the screens show for `CC(=O)n1c(/C=C2/C=c3cccc(C)c3=NC2=O)c(O)[nH]c1=S`?
ROS inducer: 71

Results for C[C@H](CO)N1C[C@H](C)[C@H](CN(C)Cc2cccc(C(F)(F)F)c2)Oc2ncc(-c3cccc(F)c3)cc2C1=O ?
ROS inducer: 49

Results for COc1ccc(S(=O)(=O)N(C)C[C@@H]2Oc3c(NC(=O)NC(C)C)cccc3C(=O)N([C@H](C)CO)C[C@@H]2C)cc1 ?
NOMO-1 viab: 11; ROS inducer: -12

What do the screens show for `CNC[C@@H]1Oc2ccc(NS(=O)(=O)c3c(C)noc3C)cc2C(=O)N([C@H](C)CO)C[C@@H]1C`?
NOMO-1 viab: 0; ROS inducer: -1

What do the screens show for `Cc1cc(C)c(NC(=O)CSc2nnc(-c3ccncc3)n2C)c([N+](=O)[O-])c1`?
NOMO-1 viab: 28; ROS inducer: -5

What do the screens show for `C[C@@H]1CN([C@@H](C)CO)C(=O)Cc2cc(NC(=O)C3CC3)ccc2O[C@@H]1CN(C)C(=O)Nc1cccc2ccccc12`?
NOMO-1 viab: 4; ROS inducer: 0

What do the screens show for `C[C@H](CO)N1C[C@H](C)[C@H](CN(C)Cc2ccc(C(F)(F)F)cc2)Oc2ccc(NC(=O)Cc3cn(C)c4ccccc34)cc2C1=O`?
NOMO-1 viab: 22; ROS inducer: 13

Results for C[C@H](CO)N1C[C@H](C)[C@H](CN(C)Cc2ccc(C(=O)Nc3ccccc3N)cc2)Oc2c(NC(=O)C3CC3)cccc2C1=O ?
NOMO-1 viab: 122*; ROS inducer: 8

What do the screens show for `CCSC1=C(C#N)C(c2ccc(Cl)cc2)C(C(=O)OC(C)(C)C)=C(C)N1` (stereo not drawn)?
ROS inducer: 14

Results for COc1ccccc1NC(=O)CSc1nnc(-c2ccc(Cl)cc2)o1 ?
NOMO-1 viab: 21

How did COc1ccc(CN(C)C[C@@H]2Oc3ccc(NC(=O)Nc4cccc5ccccc45)cc3C(=O)N([C@@H](C)CO)C[C@@H]2C)cc1 do in these assays?
NOMO-1 viab: 34; ROS inducer: 5

What do the screens show for `COc1cccc(/C=C2\CC(C)C/C(=C\c3ccccc3OC)C2=O)c1` (stereo not drawn)?
ROS inducer: 2

Results for N#CCCn1c2c(ccc1=O)CCCC2 ?
NOMO-1 viab: 0; ROS inducer: 1

What do the screens show for `CC(C)NS(=O)(=O)c1ccc(OCC(=O)N2CCC(Cc3ccccc3)CC2)cc1`?
ROS inducer: 3

What do the screens show for `COc1c(-c2ccccc2)oc2c(CC=C(C)C)c3c(c(OC)c2c1=O)C=CC(C)(C)O3`?
NOMO-1 viab: 28; ROS inducer: 16

What do the screens show for `COc1ccc(NC(=O)Nc2ccc3c(c2)CC(=O)N([C@H](C)CO)C[C@@H](C)[C@@H](CN(C)S(=O)(=O)c2ccc(Cl)cc2)O3)cc1`?
NOMO-1 viab: 4; ROS inducer: 1

How did Cc1ccc(-n2c(SCC(=O)Nc3ccc(Br)cc3)nnc2-c2cccs2)cc1 do in these assays?
NOMO-1 viab: 9; ROS inducer: 18

How did C[C@H]1CN([C@@H](C)CO)C(=O)c2cc(NC(=O)c3ccncc3)ccc2O[C@H]1CN(C)C(=O)Nc1ccc(F)cc1 do in these assays?
NOMO-1 viab: 4; ROS inducer: 1

What do the screens show for `C[C@@H]1CN([C@@H](C)CO)C(=O)c2cc(NC(=O)c3ccncc3)ccc2O[C@@H]1CN(C)Cc1ccc2c(c1)OCO2`?
NOMO-1 viab: 40; ROS inducer: 1

What do the screens show for `CN1CCc2cccc3c2[C@H]1Cc1ccc(O)c(O)c1-3`?
NOMO-1 viab: 113*; ROS inducer: 0

What do the screens show for `Cc1cccc(NC(=O)CN(c2cc(Cl)c(Cl)cc2Cl)S(C)(=O)=O)c1`?
NOMO-1 viab: 50; ROS inducer: -6

How did NC(N)=Nc1nc(-c2ccc(-c3ccccc3)cc2)cs1 do in these assays?
NOMO-1 viab: 115*; ROS inducer: -2

How did Cc1cc(NC(=O)CN(c2ccc(Cl)c(C(F)(F)F)c2)S(C)(=O)=O)ccc1Br do in these assays?
NOMO-1 viab: 103*; ROS inducer: 9

How did CCS(=O)(=O)CCSc1nc(-c2ccccc2)cc(-c2ccccc2)c1C#N do in these assays?
ROS inducer: 98*

Results for C[C@@H]1CN([C@@H](C)CO)C(=O)c2cccc(NC(=O)c3ccc(-c4nccs4)cc3)c2O[C@@H]1CN(C)Cc1ccc(C(F)(F)F)cc1 ?
NOMO-1 viab: 88*; ROS inducer: 67

Results for COc1ccc(CN(C)C[C@@H]2Oc3ccc(NC(=O)NC4CCCCC4)cc3C(=O)N([C@H](C)CO)C[C@@H]2C)cc1 ?
NOMO-1 viab: 18; ROS inducer: -5

How did COc1ccc(/C=C2\CC/C(=C\c3ccc(C)cc3)C2=O)cc1 do in these assays?
NOMO-1 viab: 11; ROS inducer: 9

What do the screens show for `C[C@H](CO)N1C[C@H](C)[C@@H](CN(C)Cc2ccc3c(c2)OCO3)Oc2ccc(NS(=O)(=O)c3cccs3)cc2C1=O`?
NOMO-1 viab: -16; ROS inducer: 7

How did COc1ccc(CN(C)C[C@@H]2Oc3ccc(NC(=O)c4ccncc4)cc3C(=O)N([C@H](C)CO)C[C@H]2C)cc1 do in these assays?
NOMO-1 viab: 16; ROS inducer: 149*
